This assay is described as follows: chemical genetic growth profiling, strain panel (AID 1159580).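 Further: tested at 20 µM; growth read once vehicle control cultures reached saturation at 30 °C; 1 = growth at the plate median or of vehicle wells.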 As to conditions: S. cerevisiae deletion strains, growth OD.
The mark [1] stands for this setting: locus YAL013W, strain DEP1, stronger effect = lower value.
[2] abbreviates: locus YBR229C, strain ROT2, stronger effect = lower value.
[3] abbreviates: locus YDL101C, strain DUN1, stronger effect = lower value.
The mark [4] stands for this setting: locus YDR150W, strain NUM1, stronger effect = lower value.
The mark [5] stands for this setting: locus YEL061C, strain CIN8, stronger effect = lower value.
Where [6] appears, read: locus YGR078C, strain PAC10, stronger effect = lower value.
[7] abbreviates: locus YHR030C, strain SLT2, stronger effect = lower value.
The mark [8] stands for this setting: locus YHR087W, strain rtc3, stronger effect = lower value.
[9] abbreviates: locus YJR043C, strain POL32, stronger effect = lower value.
[10] abbreviates: locus YJR075W, strain HOC1, stronger effect = lower value.
The mark [11] stands for this setting: locus YLR039C, strain RIC1, stronger effect = lower value.
[12] abbreviates: locus YLR058C, strain SHM2 (second series), stronger effect = lower value.
[13] abbreviates: locus YLR085C, strain ARP6, stronger effect = lower value.
The mark [14] stands for this setting: locus YLR262C, strain YPT6, stronger effect = lower value.
Where [15] appears, read: locus YML094W, strain GIM5, stronger effect = lower value.
Setting [16] is: locus YMR219W, strain ESC1, stronger effect = lower value.
Setting [17] is: locus YMR263W, strain SAP30, stronger effect = lower value.
Setting [18] is: locus YNL153C, strain GIM3, stronger effect = lower value.
Where [19] appears, read: locus YNL298W, strain CLA4 (second series), stronger effect = lower value.
[20] abbreviates: locus YNL322C, strain KRE1, stronger effect = lower value.
Where [21] appears, read: locus YNR030W, strain Alg12, stronger effect = lower value.
The mark [22] stands for this setting: locus YPL055C, strain LGE1, stronger effect = lower value.
[23] abbreviates: locus YPL241C, strain CIN2, stronger effect = lower value.
[24] abbreviates: locus YPR135W, strain CTF4, stronger effect = lower value.
Setting [25] is: locus YGR229C, strain SMI1, stronger effect = lower value.
[26] abbreviates: locus YAL040C, strain CLN3, stronger effect = lower value.
Setting [27] is: locus YCL061C, strain MRC1 (second series), stronger effect = lower value.
Where [28] appears, read: locus YDR363W, strain ESC2, stronger effect = lower value.
Setting [29] is: locus YER002W, strain NOP16, stronger effect = lower value.
Where [30] appears, read: locus YMR307W, strain GAS1, stronger effect = lower value.
[31] abbreviates: locus YNL175C, strain NOP13, stronger effect = lower value.
Setting [32] is: locus YNL197C, strain WHI3, stronger effect = lower value.
[33] abbreviates: locus YNL224C, strain SQS1, stronger effect = lower value.
Where [34] appears, read: locus YOR083W, strain WHI5 (second series), stronger effect = lower value.

About 2,000 (36%) of roughly 5,500 compounds were called active. Another 18% or so got no clear call; they are omitted. The list shows a part of the results. Unmarked numbers belong to inactive results. No stated cut-off is given here; in the data, active means normalized growth mostly below about 0.91 (no sharp cut-off); inconclusive means no clear call, values can overlap the other calls; inactive means mostly above about 0.92.

For the molecule `O=[N+]([O-])c1cc(C(F)(F)F)ccc1NCCCn1ccnc1`, the normalized growth is, setting by setting: under setting [1], 1.01; under setting [2], 1.01; under setting [3], 1.06; (locus YDL134C, strain PPH21, stronger effect = lower value) 0.976; under setting [4], 1.04; under setting [5], 0.988. Also, the normalized growth reads like this: under setting [6], 1.03; under setting [7], 1.1; under setting [8], 0.965; under setting [9], 1.04; under setting [10], 1.04; (locus YKL190W, strain CNB1, stronger effect = lower value) 0.994. Further, the normalized growth reads like this: under setting [11], 1.08; under setting [12], 1; under setting [13], 1.03; under setting [14], 1; under setting [15], 1.01; under setting [16], 0.991. For the same molecule, the normalized growth reads like this: under setting [17], 1.03; under setting [18], 1.04; under setting [19], 1.01; under setting [20], 0.98; under setting [21], 1.01; under setting [22], 0.991. Moreover, the normalized growth is 1.03 under setting [23] and 1.07 under setting [24].

On to `O=C(NCCNc1ccc(C(F)(F)F)cc1[N+](=O)[O-])c1cccs1`, for which the normalized growth runs as follows: under setting [1], 0.974; under setting [2], 0.972; (locus YCL061C, strain MRC1, stronger effect = lower value) 0.983; under setting [3], 0.93; under setting [4], 0.931; under setting [5], 0.948. Moreover, the normalized growth reads like this: under setting [6], 0.967; under setting [25], 0.974; under setting [7], 0.673 (active); under setting [8], 0.973; under setting [9], 0.978; under setting [10], 0.998. Also, the normalized growth runs as follows: under setting [11], 0.838; under setting [12], 0.967; under setting [13], 0.775 (active); under setting [14], 0.915; under setting [15], 0.841 (active); under setting [16], 0.982. Besides, the normalized growth runs as follows: under setting [17], 1.02; under setting [18], 0.976; under setting [19], 0.863; under setting [20], 0.988; under setting [21], 0.911; (locus YOL006C, strain TOP1, stronger effect = lower value) 0.778. Moreover, the normalized growth reads like this: under setting [22], 0.771 (active); under setting [23], 1.13; under setting [24], 0.743.

Regarding `CCOC(=O)c1ncn2c1[C@@H]1CCCN1C(=O)c1cc(OC)ccc1-2`, the normalized growth is 0.938 under setting [26]; 1.01 under setting [27]; 1 under setting [28]; 1.01 under setting [29]; 1.05 under setting [25]; 0.981 under setting [30]. Moreover, the normalized growth runs as follows: under setting [31], 1.04; under setting [32], 1.03; under setting [33], 1.01; under setting [20], 1.02; under setting [34], 1.04; under setting [22], 1.05. Moreover, the normalized growth under setting [23] is 1.01.

As to `CCCN(CCC)[C@@H]1CCc2c(F)ccc(O)c2C1`, the normalized growth by setting is: under setting [1], 1.01; under setting [26], 1.01; under setting [27], 1.01; under setting [4], 0.983; under setting [28], 1.01; under setting [29], 1. The normalized growth reads like this: under setting [10], 1.02; under setting [17], 1.01; under setting [30], 1; under setting [32], 0.992; under setting [33], 0.999; under setting [34], 1.01. The normalized growth is, setting by setting: under setting [22], 1.01; under setting [23], 1.

Turning to `CCCN(CCC)[C@@H]1CCc2cccc(O)c2C1`, the normalized growth reads like this: under setting [26], 1.04; under setting [27], 0.995; under setting [4], 0.989; under setting [28], 0.997; under setting [29], 0.977; under setting [6], 0.981. The normalized growth is, setting by setting: under setting [25], 1.07; under setting [10], 1.02; under setting [17], 1; under setting [30], 1.03; under setting [18], 0.953; under setting [31], 0.998. Moreover, the normalized growth is, setting by setting: under setting [32], 0.974; under setting [33], 1; under setting [34], 1.01; under setting [22], 1.01; under setting [23], 1.

Take `CCCN(CCC)[C@H]1CCc2c(F)ccc(O)c2C1`: the normalized growth runs as follows: under setting [27], 1; under setting [28], 1.01; under setting [29], 0.998; under setting [25], 1.02; under setting [10], 1.01; under setting [30], 0.993. Also, the normalized growth by setting is: (locus YNL128W, strain TEP1, stronger effect = lower value) 0.428 (active); under setting [32], 0.979; under setting [33], 0.995; under setting [34], 1.01; under setting [23], 1.

For `CN(C)CC(=O)OC[C@@H](O)[C@@H](O)[C@H](O)[C@@H](O)C(=O)O`, the normalized growth is, setting by setting: under setting [7], 0.956; (locus YHR079C, strain IRE1, stronger effect = lower value) 0.944; (locus YJL095W, strain BCK1, stronger effect = lower value) 0.954; (locus YJR066W, strain TOR1, stronger effect = lower value) 0.924; (locus YLR113W, strain HOG1, stronger effect = lower value) 0.956; (locus YNL183C, strain NPR1, stronger effect = lower value) 0.896. The normalized growth is, setting by setting: (locus YOR231W, strain MKK1, stronger effect = lower value) 0.964; (locus YPL256C, strain CLN2, stronger effect = lower value) 0.969.
